Measurements: PubChem BioAssay (NCATS)
Where “and” joins values, the source holds several entries; their conditions need not be identical. Equal entries are not always repeated. Results filed as inconclusive are left out. Unmarked numbers belong to inactive results. Calls of active or inactive are those of the source. Calls follow the shape of the dose curve; as a rule, active = well fitted curve in the direction sought with a large enough effect; inconclusive = small, poorly fitted or top-dose-only effect, or another doubt; inactive = no such curve, though single readings can be large or run the other way.

experiment: qHTS Assay for Identifying Gametocytocidal Compounds (AID 743244);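 as to max response: actives lower the fluorescent signal which means gametocytes are killed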; settings: P. falciparum 3D7 stage III-V gametocytes, alamarBlue, 72 h; max response: active compounds read low
Excerpt: Malaria cases and deaths have dropped 50% in 29 countries since 2000 due to the combined effects of long-lasting insecticidal bednets, indoor residual spraying, and artemisinin-based combination therapies (ACTs). This success has raised hopes for malaria eradication and consequently stimulated interest in developing new reagents that block gametocyte transmission such as novel and safe gametocytocidal drugs. However, previous drug development efforts have focused primarily on the asexual parasites that cause symptoms, but not malaria transmission. Consequently, patients can remain infectious for weeks after the clearance of asexual parasites and clinical symptoms. To be transmitted from person to person via a mosquito, the parasites must switch from asexual to sexual development and produce male and female gametocytes. Malaria gametocytes consist of five stages (I, II, III, IV and V). The late stage gametocytes (III, IV and V) are difficult to be cultured in vitro and the long lifespan of mature gametocytes allows them being transmitted from host to mosquitoes unless they are completely eliminated by gametocytocidal agents. To identify gametocytocidal compounds which are capable of killing late stage P. falciparum gametocytes, a high throughput gametocyte viability assay was employed. This assay uses oxidoreduction indicator, alamarBlue, as a general measure of metabolic activity of gametocytes. Within live cells, the nonfluorescent resazurin is reduced to resorufin, a bright red fluorescence dye. Fluorescence decreases upon treatment of gametocytocidal compounds. P. falciparum gametocyte (3D7 strain) was used in this study.
The 1536-well gametocycidal viability assay was based on the previous method of Tanaka et al. Stage III-V gametocytes were tested against three compound libraries, including 4265 compounds from NCGC pharmaceutical collection, 400 from Malaria Box library, and 550 from an internal collection of kinase inhibitors. Briefly, 2.5 ul/well incomplete medium was dispensed into each well of 1,536-well plates using the Multidrop Combi followed by 23 nl compound transferring using the NX-TR Pintool (WAKO Scientific Solutions, San Diego, CA). Then, 2.5 ul/well of gametocytes was dispensed with a seeding density of 20,000 cells/well using the Multidrop Combi. The assay plates were incubated for 72 h at 37C with 5% CO2. After addition of 5 ul/well of 2X AlamarBlue dye (Life Technologies, cat. no. DAL1100), the plates were incubated for 24 h at 37C with 5% CO2 and then were read in a fluorescence detection mode (Ex = 525 nm, Em = 598 nm) on a ViewLux plate reader (PerkinElmer).
% is scaled to controls: 0 for no effect and ±100 for the full control effect; potency is read from the fitted curve at half-maximal effect.

Row | Structure (SMILES) | max response | Potency
1 | COc1ccc(OC)c([C@@H](O)[C@H](C)N)c1 | 0.514% | –
2 | CCCCCl | 3.57% | –
3 | C[N+](C)(C)CC#CCOC(=O)Nc1cccc(Cl)c1 | 12.7% | –
4 | CC(=O)O[C@H]1CC[C@H]2[C@@H]3CCC4=CC(=O)CCC4=C3C=C[C@]12C | 5.16% | –
5 | C[C@@H]1O[C@H](C[N+](C)(C)C)CS1 | 20.1% | –
6 | CCCCCCCCOC(=O)c1ccccc1C(=O)OCCCCCCCC | -1.95% | –
7 | NCC(CP(=O)(O)O)c1ccc(Cl)cc1 (stereo not given) | 18.6% | –
8 | CN1[C@H]2CC[C@@H]1[C@@H](C(=O)O)[C@@H](OC(=O)c1ccccc1)C2 | 17.6% and -3.85% | –
9 | CC1(C(=O)O)C2CCC(O2)C1(C)C(=O)O (stereo not given) | -9.57% | –
10 | CCOC(=O)c1ncn2c1[C@@H]1CCCN1C(=O)c1cc(OC)ccc1-2 | -1.18% | –
11 | S=C(S)N1CCNCC1 | -5.89% | –
12 | Cc1c2ccncc2c(C)c2c1[nH]c1ccccc12 | – | 1.78 µM (active)
13 | CCNCC(O)c1cccc(O)c1 (stereo not given) | -3.84% | –
14 | c1ccc(C2(N3CCCC3)CCCCC2)cc1 | -1.69% | –
15 | CCC1(C)CC(=O)NC(=O)C1 | 2.58% | –
16 | OCc1cnc[nH]1 | 26.7% | –
17 | CCCCC[C@@H](O)C1C(=O)OC(C)[C@H](O)/C=C/C=C/C=C/C=C/C=C(\C)C(O)C(O)C(O)C[C@H](O)C[C@H](O)C[C@H](O)C[C@H](O)C[C@@H]1O (stereo not given in full) | 0.532% and 10.2% | –
18 | OC[C@@H](O)[C@H]1O[C@@H]2O[C@H](C(Cl)(Cl)Cl)O[C@@H]2[C@H]1O | 13.7% | –
19 | CC(C)Nc1ccc(Nc2ccccc2)cc1 | – | 10 µM (active)
20 | CCCCCCCCCCCCCC(=O)O[C@@H]1[C@@H](C)[C@@]2(O)[C@@H](C=C(CO)C[C@@]3(O)C(=O)C(C)=C[C@@H]23)C2C(C)(C)[C@@]21OC(C)=O (stereo not given in full) | -2.77% | –

Row | Structure (SMILES) | max response | Potency
21 | CCCC(C)C1(CC)C(=O)NC(=O)NC1=O (stereo not given) | -3.05% | –
22 | C[C@H]1CC[C@]2(NC1)O[C@H]1C[C@H]3[C@@H]4CC[C@H]5C[C@@H](O[C@@H]6O[C@H](CO)[C@H](O[C@@H]7O[C@H](CO)[C@@H](O)[C@H](O[C@@H]8OC[C@@H](O)[C@H](O)[C@H]8O)[C@H]7O[C@@H]7O[C@H](CO)[C@@H](O)[C@H](O)[C@H]7O)[C@H](O)[C@H]6O)CC[C@]5(C)[C@H]4CC[C@]3(C)[C@H]1[C@@H]2C | 6.32% | –
23 | O=C(O)c1cc[c]([Hg][Cl])cc1 | 33.9% | –
24 | C=CCN1CC[C@]23c4c5ccc(O)c4O[C@H]2[C@@H](O)C=C[C@H]3[C@H]1C5 | 2.17% | –
25 | COc1ccc2c3c1O[C@H]1C(=O)CC[C@H]4[C@@H](C2)N(C)CC[C@]314 | 13% | –
26 | O=CC=O | 1.75% | –
27 | C[N+]1([O-])[C@@H]2CC(OC(=O)[C@H](CO)c3ccccc3)C[C@H]1[C@@H]1O[C@@H]12 (stereo not given in full) | 4.15% and -13.5% | –
28 | CC1(C)S[C@@H]2[C@H](N)C(=O)N2[C@H]1C(=O)O | -4.29% | –
29 | NC(N)=NOCC[C@H](N)C(=O)O | -9% | –
30 | O=C1C[C@@H]2OCC=C3CN4CC[C@]56c7ccccc7N1[C@H]5[C@H]2[C@H]3C[C@H]46 (tested in a mixture with another compound) | 12.7% and 17.6% | –
31 | O=[N+]([O-])/C=C/c1ccc2c(c1)OCO2 | – | 1.58 µM (active)
32 | O=C(O)C(Cl)(Cl)Cl | 5.93% | –
33 | CC(N)Cc1c[nH]c2ccc(OCc3cccs3)cc12 (stereo not given) | – | 1.41 µM (active)
34 | N[C@@H](Cn1ccc(=O)[nH]c1=O)C(=O)O | 15.1% | –
35 | [S]=[Sb](=[S])[S][Sb](=[S])=[S] | 3.55% | –
36 | N#CN | 10.9% | –
37 | CCN(CC)C(=O)/C(Cl)=C(\C)OP(=O)(OC)OC | -6.42% | –
38 | Cc1cccc(C(C)c2cnc[nH]2)c1C (stereo not given) | 17.3% | –
39 | CCCN1CCc2cccc3c2[C@H]1Cc1ccc(O)c(O)c1-3 | – | 2.82 µM (active)
40 | C[N+]1([O-])[C@@H]2CC[C@H]1CC(OC(=O)C(CO)c1ccccc1)C2 (stereo not given in full) | 6.16% and -9.54% | –
